Compounds without any hit were thinned out: in the full panel of roughly 79,000, 15% have a hit. Cut-off read from the data, not from the text of the source: active = growth inhibition above about 70%; inactive = the rest.
How the values were obtained:
[1] = NCI Yeast Anticancer Drug Screen. Data for the rad50 strain (AID 155);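 note: 0% = growth of vehicle-only cultures of the same strain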; conditions: S. cerevisiae rad50 strain growth inhibition; at 50.0 µM; hits give high values
Procedure, shortened: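 Cells are treated with compound, grown, and their growth is then scored against vehicle-only cultures of the same repair-deficient yeast strain.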

[2] = NCI Yeast Anticancer Drug Screen. Data for the mec2-1 strain (AID 157); conditions: S. cerevisiae mec2-1 strain, at 50.0 µM, hits give high values
Procedure, shortened: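 Yeast mec2-1 mutant treated with compound. Readout: growth inhibition vs vehicle controls.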

[3] = NCI Yeast Anticancer Drug Screen. Data for the sgs1 mgt1 strain (AID 161);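 note: 0% = growth of cultures given vehicle only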; conditions: S. cerevisiae sgs1 mgt1 strain, at 50.0 µM, hits give high values
Procedure, shortened: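 Mutant yeast exposed to compound; growth scored against vehicle-only wells.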

[4] = NCI Yeast Anticancer Drug Screen. Data for the cln2 rad14 strain (AID 165);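 note: 0% = growth equal to vehicle treated cultures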; conditions: S. cerevisiae cln2 rad14 strain, at 50.0 µM, hits give high values
Procedure, shortened: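 cln2 rad14 yeast strain; compound exposure; growth inhibition read vs vehicle controls.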

[5] = NCI Yeast Anticancer Drug Screen. Data for the bub3 strain (AID 167); conditions: S. cerevisiae bub3 mutant strain, at 50.0 µM, hits give high values
Procedure, shortened: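 Part of a panel of yeast mutants defective in DNA damage repair or cell cycle regulation. Each strain is grown with compound, and inhibition is calculated relative to solvent-treated cultures.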

[6] = NCI Yeast Anticancer Drug Screen. Data for the mlh1 rad18 strain (AID 175); conditions: S. cerevisiae mlh1 rad18 strain growth inhibition; at 50.0 µM; hits give high values
Procedure, shortened: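 Yeast w/ defined DNA-repair lesions; compound exposure; growth vs vehicle controls → % inhibition.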

Measured: growth inhibition

O=C(O)CCSc1nc2c(=O)[nH][nH]c(=O)c2n1Cc1ccccc1
inactive: [1] 7.2% | [2] -13.2% | [3] 7.05% | [4] -53.1% | [5] -0.75% | [6] 9.7%

CC[Si](CC)(CC)[Si](c1ccccc1)(c1ccccc1)c1ccccc1
inactive: [1] 42.1% | [2] 32% | [3] 17.1% | [4] 8.8% | [5] -17.4% | [6] 48.8%

O=C(NC(=S)c1ccccc1)Nc1ccccc1
inactive: [1] 2.1% | [2] 37.5% | [3] 6.85% | [4] -8.85% | [5] 24.4% | [6] 18.9%

O=S(=O)(O)Cc1ccc(CS(=O)(=O)O)cc1
inactive: [1] 14.7% | [2] -2.1% | [3] -1.3% | [4] -56.4% | [5] -3.8% | [6] -17%

O=C1/C(=C/c2ccccc2)CN(C(=O)Oc2ccccc2)C/C1=C\c1ccccc1
inactive: [1] -21% | [2] -15.2% | [3] -12.9% | [4] 10.3% | [5] -7.05% | [6] -13.8%

[N-]=[N+]=NC(=O)c1cnn(-c2ccccc2)c1N
inactive: [1] 9.65% | [2] 18.9% | [3] 9.4% | [4] -27.4% | [5] 14.6% | [6] 2.2%

O=C(O)CC/C(=N\Nc1ccc([N+](=O)[O-])cc1[N+](=O)[O-])c1ccccc1
inactive: [1] 0.7% | [2] 26.4% | [3] 44.3% | [4] -18.4% | [5] 16.2% | [6] 30.3%

O=C(OC1(c2nccc3ccccc23)CCCN(Cc2ccccc2)C1)c1ccccc1 (stereo unspecified)
inactive: [1] 28.9% | [2] 11.8% | [3] 15.9% | [4] 14.2% | [5] -1.4% | [6] 24.1%

CCOC(=O)C(C(=O)OCC)=C1N[C@H](C(=O)OCC)CS1
inactive: [1] -0.8% | [2] -17.5% | [3] -15.8% | [4] 13% | [5] -6.7% | [6] -22.8%

NC(CC(=O)O)C(=O)OCc1cccc(N=Nc2ccccc2)c1 (stereo unspecified)
inactive: [1] 7.8% | [2] -8.35% | [3] -7.2% | [4] -3.2% | [5] -2.4% | [6] 4.3%

COC1CCC(C(C)(C)C)CC1 (stereo unspecified)
inactive: [1] 2.45% | [2] -11.6% | [3] 0.15% | [4] -3.8% | [5] 5.85% | [6] -21.7%

Cc1cccc2c(N=[N+]=[N-])cc(C(F)(F)F)nc12
inactive: [1] 5.35% | [2] 6.7% | [3] -0.6% | [4] -43% | [5] 12.7% | [6] -1.4%

COCCn1nc(-c2ccc(Cl)cc2)c(-c2ccc(Cl)cc2)c(C(C)=O)c1=O
inactive: [1] 12.2% | [2] -5.15% | [3] 0.9% | [4] 9.05% | [5] -1.7% | [6] -7.85%

CC1(C)C(=O)C(C)(C)C1=NN
inactive: [1] 7.5% | [2] 11.8% | [3] -4.45% | [4] 3% | [5] -4.9% | [6] 23.9%

O=C1c2ccccc2C(=O)N1C/C(Cl)=C/Cl
inactive: [1] -21.9% | [2] -6.5% | [3] -11.4% | [4] -3.65% | [5] 8.75% | [6] -22.6%

CCCCCCCCCC1OC(C)C(C)O1 (stereo unspecified)
inactive: [1] 24.6% | [2] 7.55% | [3] 16.3% | [4] -19.1% | [5] 1.55% | [6] 29.4%

Nc1ccccc1NC1CCN(Cc2ccccc2)CC1
inactive: [1] 27.2% | [2] -3.35% | [3] 25.8% | [4] 33.5% | [5] 22.9% | [6] 19.1%

CCC(C)C(C)O (stereo unspecified)
inactive: [1] -7.05% | [2] -53% | [3] 2.9% | [4] 14.5% | [5] -12.8% | [6] 0.1%

Cn1ncc2c(=O)[nH]c(NCCO)nc21
inactive: [1] 3.3% | [2] 1.25% | [3] 0.9% | [4] -16.9% | [5] 8.7% | [6] 0.4%

Cc1c(C#N)c2n(c1C)CC(=O)N2
inactive: [1] 7.85% | [2] 0.45% | [3] 2.8% | [4] -0.85% | [5] -20.4% | [6] -33.9%

C=C(C)C(=O)OC1CC2(C)OC2CC(OC(C)=O)/C(C)=C/C2OC(=O)C(=C)C21 (stereo unspecified)
inactive: [1] 20.8% | [2] 49.7% | [3] 31.7% | [4] 39.5% | [5] 46.6% | [6] -7.5%

CC1(C)CC(O)=CC(=O)N1
inactive: [1] 15.9% | [2] -5.75% | [3] -3.85% | [4] 11.7% | [5] 10.3% | [6] 4.45%

S=C1NNC(=S)NN1
inactive: [1] 43.7% | [2] 29.8% | [3] 39.9% | [4] 37.9% | [5] 49.9% | [6] 62.7%

CNC(=O)NNC(=O)NC
inactive: [1] -45.1% | [2] -24.6% | [3] -24.6% | [4] -27.6% | [5] -15.7% | [6] -6.05%

c1ccc(C2OCCO2)cc1
inactive: [1] 4.05% | [2] -15.2% | [3] -6.7% | [4] 6.6% | [5] -0.2% | [6] 10.4%

CC(=O)CC(O)(C(F)(F)Cl)C(F)(Cl)Cl (stereo unspecified)
inactive: [1] -35.5% | [2] -47.7% | [3] -42.8% | [4] 0.2% | [5] -30.1% | [6] -35.8%

COc1cc2c[n+]3ccc4ccccc4c3c(N)c2cc1OC
inactive: [1] 16% | [2] -8.2% | [3] -10.6% | [4] 15.8% | [5] 5.9% | [6] -4.85%

CC1=Nc2c([nH]c(=S)[nH]c2=O)NC(c2c(Cl)cccc2Cl)C1 (stereo unspecified)
inactive: [1] 3.9% | [2] 11.6% | [3] 14.2% | [4] -4.5% | [5] -4.5% | [6] 34.6%

CCN(CCC#N)C(=S)Nc1ccc(C)c(C)c1
inactive: [1] -9% | [2] -8.55% | [3] 0% | [4] 1% | [5] -8.6% | [6] 0.1%

COc1c(Cl)cc(Cl)cc1C(c1cc(Cl)cc(Cl)c1OC)C(Cl)(Cl)Cl
inactive: [1] -3.25% | [2] -6.1% | [3] 4.6% | [4] -5% | [5] -3.6% | [6] 7.1%

NC(=O)c1ncn2c(=O)n(CCCl)nnc12
inactive: [1] -17.2% | [2] -9.4% | [3] 1.4% | [4] 19.5% | [5] -4.15% | [6] -47.2%

CCCCCCCCCCC1OCC(CC)([N+](=O)[O-])CO1 (stereo unspecified)
inactive: [1] 10.2% | [2] -27.9% | [3] 18.3% | [4] -46.4% | [5] 9.25% | [6] -10.6%

Brc1cc2ccccc2nc1-c1ccccc1
inactive: [1] -2.3% | [2] -7.95% | [3] 1% | [4] -23.4% | [5] 5.05% | [6] 10.1%

Cc1cccc(CNc2ccc(S(=O)(=O)c3ccc(NCc4cccc(C)n4)cc3)cc2)n1
inactive: [1] 4.7% | [2] 4.35% | [3] 9.75% | [4] -8.95% | [5] -5.95% | [6] 15.4%

CCOC(=O)c1cnc2ccccn2c1=O
inactive: [1] 5.15% | [2] 6.15% | [3] 7.3% | [4] 7.2% | [5] -18% | [6] -2.25%

Nc1cc([N+](=O)[O-])ccc1N1C(=O)CCCC1=O
inactive: [1] -15.2% | [2] -4.95% | [3] -10.1% | [4] -5.8% | [5] 5.85% | [6] 12.4%

CC(O)COc1ccc(Cl)cc1Cl (stereo unspecified)
inactive: [1] 27.1% | [2] -10.2% | [3] 45.6% | [4] 9.6% | [5] 8.35% | [6] 26.6%

COC(=O)Cc1[nH]c(C(=O)OC)c(C)c1C(=O)OC
inactive: [1] -6.7% | [2] -7.45% | [3] -3.15% | [4] -21.1% | [5] -6.95% | [6] -2.2%

COc1cc(C(=O)O)c(Cc2ccccc2)c(OC)c1O
inactive: [1] 9.8% | [2] 5.95% | [3] 1.05% | [4] 5.6% | [5] 9.05% | [6] -3.2%

NC(=O)c1ccccc1OCC(=O)O
inactive: [1] 6.65% | [2] -1.2% | [3] 4.2% | [4] 15.8% | [5] -6.45% | [6] 19.1%

CCC(c1ccc(CN(C)C)c(O)c1)C(CC)c1ccc(CN(C)C)c(O)c1 (stereo unspecified)
inactive: [1] 5.7% | [2] 1.35% | [3] -11.4% | [4] -12.9% | [5] -2.55% | [6] 2.75%
